Measured values as given in the supplement of paper PMC6897291.
Structures can show the parent of a compound that is named as a salt.

What was measured:
U-2932 [1] = experiment: growth inhibition by drug alone (1 - RLU/untreated control) (fraction); higher = stronger inhibition; settings: 177Lu-lilotomab satetraxetan 0 ug/ml
Method in brief: (§1)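 RIVA or U-2932 cells were left untreated or pretreated for 18 h with a radiolabelled anti-CD37 antibody conjugate (~600 MBq/mg) at 0.5 µg/ml for RIVA or 1 µg/ml for U-2932. The cells were then washed and seeded at 3,000 cells/well on plates pre-printed with the Selleck Cambridge Cancer Compound library, dosed at 10/100 nM for RIVA and 10/1,000 nM for U-2932. From day 3, RealTime-Glo luminescence was read daily after 1 h at 37°C. Growth inhibition was taken as one minus RLU over the mean of the untreated no-drug wells, of which there were 48 per plate.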

RIVA [2] = experiment: as above; settings: 177Lu-lilotomab satetraxetan 0 ug/ml
Method in brief: as §1

U-2932 [3] = experiment: growth inhibition by drug plus 177Lu-lilotomab satetraxetan (1 - RLU/untreated control) (fraction); higher = stronger inhibition; settings: 177Lu-lilotomab satetraxetan 1 ug/ml
Method in brief: as §1

RIVA [4] = experiment: as above; settings: 177Lu-lilotomab satetraxetan 0.5 ug/ml
Method in brief: as §1

| Structure (SMILES) | growth inhibition by drug alone (U-2932 [1]; 10 nM, time (day): 3) | growth inhibition by drug alone (U-2932 [1]; 10 nM, time (day): 4) | growth inhibition by drug alone (U-2932 [1]; 10 nM, time (day): 5) | growth inhibition by drug alone (U-2932 [1]; 10 nM, time (day): 6) | growth inhibition by drug alone (U-2932 [1]; 1000 nM, time (day): 3) | growth inhibition by drug alone (U-2932 [1]; 1000 nM, time (day): 4) | growth inhibition by drug alone (U-2932 [1]; 1000 nM, time (day): 5) | growth inhibition by drug alone (U-2932 [1]; 1000 nM, time (day): 6) | growth inhibition by drug alone (RIVA [2]; 10 nM, time (day): 3) | growth inhibition by drug alone (RIVA [2]; 10 nM, time (day): 4) | growth inhibition by drug alone (RIVA [2]; 10 nM, time (day): 5) | growth inhibition by drug alone (RIVA [2]; 10 nM, time (day): 6) | growth inhibition by drug alone (RIVA [2]; 100 nM, time (day): 3) | growth inhibition by drug alone (RIVA [2]; 100 nM, time (day): 4) | growth inhibition by drug alone (RIVA [2]; 100 nM, time (day): 5) | growth inhibition by drug alone (RIVA [2]; 100 nM, time (day): 6) | growth inhibition by drug plus 177Lu-lilotomab satetraxetan (U-2932 [3]; 10 nM, time (day): 3) | growth inhibition by drug plus 177Lu-lilotomab satetraxetan (U-2932 [3]; 10 nM, time (day): 4) | growth inhibition by drug plus 177Lu-lilotomab satetraxetan (U-2932 [3]; 10 nM, time (day): 5) | growth inhibition by drug plus 177Lu-lilotomab satetraxetan (U-2932 [3]; 10 nM, time (day): 6) | growth inhibition by drug plus 177Lu-lilotomab satetraxetan (U-2932 [3]; 1000 nM, time (day): 3) | growth inhibition by drug plus 177Lu-lilotomab satetraxetan (U-2932 [3]; 1000 nM, time (day): 4) | growth inhibition by drug plus 177Lu-lilotomab satetraxetan (U-2932 [3]; 1000 nM, time (day): 5) | growth inhibition by drug plus 177Lu-lilotomab satetraxetan (U-2932 [3]; 1000 nM, time (day): 6) | growth inhibition by drug plus 177Lu-lilotomab satetraxetan (RIVA [4]; 10 nM, time (day): 3) | growth inhibition by drug plus 177Lu-lilotomab satetraxetan (RIVA [4]; 10 nM, time (day): 4) | growth inhibition by drug plus 177Lu-lilotomab satetraxetan (RIVA [4]; 10 nM, time (day): 5) | growth inhibition by drug plus 177Lu-lilotomab satetraxetan (RIVA [4]; 10 nM, time (day): 6) | growth inhibition by drug plus 177Lu-lilotomab satetraxetan (RIVA [4]; 100 nM, time (day): 3) | growth inhibition by drug plus 177Lu-lilotomab satetraxetan (RIVA [4]; 100 nM, time (day): 4) | growth inhibition by drug plus 177Lu-lilotomab satetraxetan (RIVA [4]; 100 nM, time (day): 5) | growth inhibition by drug plus 177Lu-lilotomab satetraxetan (RIVA [4]; 100 nM, time (day): 6) |
| --- | --- | --- | --- | --- | --- | --- | --- | --- | --- | --- | --- | --- | --- | --- | --- | --- | --- | --- | --- | --- | --- | --- | --- | --- | --- | --- | --- | --- | --- | --- | --- | --- |
| CCn1c(-c2nonc2N)nc2c(C#CC(C)(C)O)ncc(OC[C@H]3CCCNC3)c21 | 0.0651 | 0.0169 | -0.0977 | -0.22 | 0.654 | 0.769 | 0.826 | 0.861 | 0.0369 | -0.0639 | -0.133 | -0.326 | -0.134 | -0.204 | -0.217 | -0.34 | -0.0148 | 0.000859 | -0.00972 | 0.0167 | 0.596 | 0.736 | 0.792 | 0.836 | 0.28 | 0.464 | 0.475 | 0.494 | 0.315 | 0.41 | 0.42 | 0.413 |
| COC1=CC(c2cc3ccccc3[nH]2)=N/C1=C\c1[nH]c(C)cc1C [Obatoclax mesylate (GX15-070)] | 0.114 | 0.0688 | -0.0597 | -0.127 | 0.123 | 0.0924 | 0.0457 | -0.0101 | 0.00951 | 0.024 | -0.054 | -0.371 | -0.444 | -0.248 | -0.309 | -0.6 | 0.00229 | 0.0671 | 0.129 | 0.144 | 0.143 | 0.163 | 0.242 | 0.343 | 0.479 | 0.58 | 0.604 | 0.618 | 0.201 | 0.411 | 0.412 | 0.435 |
| COc1c(C)cnc(Cn2cnc3c(Cl)nc(N)nc32)c1C | 0.137 | 0.0945 | 0.017 | -0.0336 | 0.935 | 0.979 | 0.986 | 0.987 | -0.00355 | 0.0266 | -0.0608 | -0.277 | 0.0172 | 0.0454 | 0.0061 | -0.105 | -0.00351 | 0.0579 | 0.0581 | 0.132 | 0.949 | 0.985 | 0.988 | 0.989 | 0.511 | 0.587 | 0.6 | 0.607 | 0.471 | 0.569 | 0.584 | 0.597 |
